Measured values reported in the supplement of paper PMC4206461.

The compounds below were run on Pseudomonas aeruginosa PA14 wild type (assay: respiration area under curve with compound as sole nitrogen source, 24 h (OmniLog AUC (arbitrary units)); higher = more respiration / better utilisation as nitrogen source, active = 2000 or more).
Procedure: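 Biolog Phenotype MicroArray plates PM6-PM8: each di/tripeptide is the sole nitrogen source (IF-0 medium with succinate/ferric citrate and dye mix A). Tetrazolium reduction was read in the OmniLog every 15 min for 24 h at 37°C and summarised as area under the respiration curve (arbitrary units). The paper counts values below 2000 as no respiration and above 8000 as solid respiration. Replicate datasets are averaged.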

Respiration area under curve, active:
C[C@@H](NC(=O)CN)C(=O)O (plate: PM8) 5060
CC(C)[C@H](N)C(=O)N[C@@H](CCCN=C(N)N)C(=O)O (plate: PM7) 14300
CSCC[C@H](N)C(=O)N[C@@H](CCC(N)=O)C(=O)O (plate: PM7) 9160
CSCC[C@H](N)C(=O)N[C@@H](CC(=O)O)C(=O)O (plate: PM7) 4700
CC[C@H](C)[C@H](N)C(=O)N1CCC[C@H]1C(=O)O (plate: PM6) 7460
CC(C)CC(N)C(=O)NC(CC(=O)O)C(=O)O (centres undefined) (plate: PM6) 7510
O=C(O)[C@H](CO)NC(=O)[C@@H]1CCCN1 (plate: PM8) 8750
CC(C)C[C@H](N)C(=O)NCC(=O)O (plate: PM6) 8220
CC(C)[C@H](NC(=O)[C@@H](N)Cc1c[nH]c2ccccc12)C(=O)O (plate: PM8) 3080
CC(C)[C@H](NC(=O)[C@@H](N)CC(N)=O)C(=O)O (plate: PM6) 7030
NC(N)=NCCC[C@H](NC(=O)[C@@H](N)Cc1c[nH]c2ccccc12)C(=O)O (plate: PM7) 13500
CC[C@H](C)[C@H](N)C(=O)N[C@H](C(=O)O)C(C)C (plate: PM6) 6570

Respiration area under curve, inactive:
N[C@@H](Cc1c[nH]c2ccccc12)C(=O)N[C@@H](CC(=O)O)C(=O)O (plate: PM7) 446
N[C@@H](Cc1c[nH]c2ccccc12)C(=O)N[C@@H](CCC(=O)O)C(=O)O (plate: PM7) 633
